Results as given in PubChem BioAssay (EPA / NIEHS).
Calls of active or inactive are those of the source. Rule for the calls: active = hit-call score of the fitted dose curve at least 0.9, where 1 is the maximum; inactive = score below 0.9.

Columns and labels:
[1] = read-out: Monokine induced gamma interferon (MIG), CXCL9 (gene 4283); assay: BSK_hDFCGF_MIG: BioMAP Diversity Plus: hDFCGF Assay for Monokine induced gamma interferon (MIG) Biomarker Activity (AID 2283063); details: primary human foreskin fibroblasts; actives raise or lower the signal
Method in brief: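 MIG signal, determined by ELISA, reflects 24 h chemical exposure of human skin primary fibroblasts. DMSO serves as negative control and baseline.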

[2] = read-out: Matrix Metallopeptidase 1 (MMP1), MMP1 (gene 4312); assay: BSK_hDFCGF_MMP1: BioMAP Diversity Plus: hDFCGF Assay for Matrix Metallopeptidase 1 (MMP1) Biomarker Activity (AID 2283064); details: primary human foreskin fibroblasts; actives raise or lower the signal
Method in brief: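 Primary human foreskin fibroblasts in the hDFCGF system were dosed with test chemical, and MMP1 was measured by ELISA 24 h later. Values come from bidirectional curve fitting against the DMSO baseline.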

[3] = read-out: Vascular cell adhesion molecule 1 (VCAM1), VCAM1 (gene 7412); assay: BSK_hDFCGF_VCAM1: BioMAP Diversity Plus: hDFCGF Assay for Vascular cell adhesion molecule 1 (VCAM1) Biomarker Activity (AID 2283065); details: primary human foreskin fibroblasts; actives raise or lower the signal
Method in brief: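 Cells are dosed, cultured for 24 h, then VCAM-1 is quantified by ELISA; signal increases and decreases are both fitted relative to DMSO.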

[4] = read-out: Plasminogen activator inhibitor-1 (PAI1), SERPINE1 (gene 5054); assay: BSK_hDFCGF_PAI1: BioMAP Diversity Plus: hDFCGF Assay for Plasminogen activator inhibitor-1 (PAI1) Biomarker Activity (AID 2283066); details: primary human foreskin fibroblasts; actives raise or lower the signal
Method in brief: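 Human foreskin fibroblasts in the hDFCGF system were dosed with compound for 24 h; PAI-1 was quantified by ELISA. Bidirectional curve fitting used DMSO as negative control and baseline.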

[5] = read-out: Intercellular Adhesion Molecule 1 (ICAM1), ICAM1 (gene 3383); assay: BSK_KF3CT_ICAM1: BioMAP Diversity Plus: KF3CT Assay for Intercellular Adhesion Molecule 1 (ICAM1) Biomarker Activity (AID 2283067); details: primary human keratinocytes with fibroblasts; actives raise or lower the signal
Method in brief: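 Dose the keratinocyte/fibroblast co-culture, wait 24 h, measure ICAM-1 by ELISA, then fit increases or decreases against DMSO. Cytotoxicity is checked in parallel cultures by SRB total-protein staining.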

[6] = read-out: Interferon-gamma inducible Protein 10 (IP10), CXCL10 (gene 3627); assay: BSK_KF3CT_IP10: BioMAP Diversity Plus: KF3CT Assay for Interferon-gamma inducible Protein 10 (IP10) Biomarker Activity (AID 2283068); details: primary human keratinocytes with fibroblasts; actives raise or lower the signal
Method in brief: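 In a primary skin co-culture of keratinocytes and fibroblasts, IP-10 is quantified by ELISA at 24 h after dosing. SRB staining of parallel wells monitors overt toxicity. Curves are fitted both directions against DMSO.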

[7] = BSK_KF3CT_SRB: Viability Assessment in the BioMAP Diversity Plus: KF3CT Assay (AID 2283069); details: primary human keratinocytes with fibroblasts
Method in brief: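 Human primary keratinocyte plus foreskin fibroblast co-culture exposed to chemicals for 24 h. Total protein measured by 0.1% sulforhodamine B staining after 10% TCA fixation, read at 560 nm; bidirectional fitting versus DMSO baseline.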

[8] = read-out: Interleukin-1 alpha (IL1a), IL1A (gene 3552); assay: BSK_KF3CT_IL1a: BioMAP Diversity Plus: KF3CT Assay for Interleukin-1 alpha (IL1a) Biomarker Activity (AID 2283070); details: primary human keratinocytes with fibroblasts; actives raise or lower the signal
Method in brief: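 Human keratinocyte plus foreskin fibroblast primary co-culture, sampled 24 h after chemical dosing. IL-1a measured by ELISA; responses fitted bidirectionally against DMSO baseline (negative control), so gain or loss of signal both count.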

[9] = read-out: TIMP metallopeptidase inhibitor 2 (TIMP2), TIMP2 (gene 7077); assay: BSK_KF3CT_TIMP2: BioMAP Diversity Plus: KF3CT Assay for TIMP metallopeptidase inhibitor 2 (TIMP2) Biomarker Activity (AID 2283071); details: primary human keratinocytes with fibroblasts; actives raise or lower the signal
Method in brief: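 Human primary keratinocyte/foreskin fibroblast co-culture dosed with chemical and sampled at 24 h. TIMP-2 levels quantified by ELISA; bidirectional fitting against DMSO negative control as baseline.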

[10] = read-out: C-C motif chemokine 2 (Homo sapiens) (UniProt P13500); assay: BSK_KF3CT_MCP1: BioMAP Diversity Plus: KF3CT Assay for Monocyte Chemoattractant Protein 1 (MCP1/CCL2) Biomarker Activity (AID 2283073); details: primary human keratinocytes with fibroblasts; actives raise or lower the signal
Method in brief: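 Keratinocytes and foreskin fibroblasts were co-cultured, dosed with chemical, and sampled 24 h later. MCP-1 was quantified by ELISA, and the endpoint was analyzed with bidirectional fitting using DMSO as negative control.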

[11] = read-out: Matrix Metallopeptidase 9 (MMP9), MMP9 (gene 4318); assay: BSK_KF3CT_MMP9: BioMAP Diversity Plus: KF3CT Assay for Matrix Metallopeptidase 9 (MMP9) Biomarker Activity (AID 2283074); details: primary human keratinocytes with fibroblasts; actives raise or lower the signal
Method in brief: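 Keratinocyte plus foreskin fibroblast human primary skin co-culture was dosed with chemical and MMP-9 was quantified by ELISA 24 h later. Bidirectional curve fitting used DMSO as negative control and activity baseline.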

[12] = read-out: urokinase plasminogen activator (uPA), PLAU (gene 5328); assay: BSK_KF3CT_uPA: BioMAP Diversity Plus: KF3CT Assay for urokinase plasminogen activator (uPA) Biomarker Activity (AID 2283075); details: primary human keratinocytes with fibroblasts; actives raise or lower the signal
Method in brief: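 Human keratinocyte plus foreskin fibroblast primary co-culture exposed to chemical for 24 h. uPA levels were quantified by ELISA, and activity was fitted bidirectionally against a DMSO negative-control baseline.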

[13] = read-out: CD40, CD40 (gene 958); assay: BSK_LPS_CD40: BioMAP Diversity Plus: LPS Assay for CD40 Biomarker Activity (AID 2283076); details: primary human HUVEC with PBMC; actives raise or lower the signal
Method in brief: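 CD40 signal, measured by ELISA, is fitted in both directions relative to DMSO vehicle. The system is an LPS-driven human vascular primary co-culture of endothelial cells and PBMC, sampled 24 h after compound addition.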

[14] = read-out: E-selectin (Homo sapiens) (UniProt P16581); assay: BSK_LPS_Eselectin: BioMAP Diversity Plus: LPS Assay for Eselectin Biomarker Activity (AID 2283077); details: primary human HUVEC with PBMC; actives raise or lower the signal
Method in brief: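 Signal of E-selectin, detected by ELISA, served as the endpoint; cells were umbilical vein endothelium with PBMC, read 24 h after treatment. DMSO defined baseline, and both increases and decreases were fitted.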

[15] = read-out: Interleukin-8 (IL8), CXCL8 (gene 3576); assay: BSK_LPS_IL8: BioMAP Diversity Plus: LPS Assay for Interleukin-8 (IL8) Biomarker Activity (AID 2283078); details: primary human HUVEC with PBMC; actives raise or lower the signal
Method in brief: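 Endothelial cells and PBMC from human donors are co-cultured, treated with chemicals and LPS, then assayed for IL-8 by ELISA after 24 h. Parallel SRB staining (0.1% SRB after 10% TCA fixation, 560 nm) flags cytotoxicity.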

[16] = BSK_LPS_SRB: Viability Assessment in the BioMAP Diversity Plus: LPS Assay (AID 2283079); details: primary human HUVEC with PBMC;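 note: total protein by sulforhodamine B absorbance as a cytotoxicity measure; measured one day after compound addition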
Method in brief: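 Overt cytotoxicity was gauged by sulforhodamine B total-protein staining in a primary human vascular endothelial and mononuclear cell co-culture 24 h post-dosing. Activity was fitted in both directions relative to DMSO.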

[17] = read-out: Interleukin-1 alpha (IL1a), IL1A (gene 3552); assay: BSK_LPS_IL1a: BioMAP Diversity Plus: LPS Assay for Interleukin-1 alpha (IL1a) Biomarker Activity (AID 2283080); details: primary human HUVEC with PBMC; actives raise or lower the signal
Method in brief: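 Measured: IL-1 alpha via ELISA at 24 h in LPS-activated human umbilical vein endothelium–PBMC co-culture. Baseline: DMSO, bidirectional fitting.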

[18] = read-out: Monocyte Chemoattractant Protein-1 (MCP1), CCL2 (gene 6347); assay: BSK_LPS_MCP1: BioMAP Diversity Plus: LPS Assay for Monocyte Chemoattractant Protein-1 (MCP1) Biomarker Activity (AID 2283081); details: primary human HUVEC with PBMC; actives raise or lower the signal
Method in brief: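 LPS-stimulated HUVEC/PBMC co-culture; chemical, 24 h; MCP-1 by ELISA; bidirectional fit vs DMSO; cytotoxicity via SRB (0.1% stain, 10% TCA fix, 560 nm) in parallel wells.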

[19] = BSK_LPS_PGE2: BioMAP Diversity Plus: LPS Assay for Prostaglandin E2 (PGE2) Biomarker Activity (AID 2283082); details: primary human HUVEC with PBMC; actives raise or lower the signal
Method in brief: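 HUVEC plus PBMC co-culture stimulated with LPS; secreted PGE2 quantified by ELISA 24 h after chemical dosing. Activity fitted bidirectionally against DMSO as negative control and baseline; parallel SRB total-protein staining served as cytotoxicity check.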

[20] = read-out: Transforming growth factor beta 1 (TGFb1), TGFB1 (gene 7040); assay: BSK_KF3CT_TGFb1: BioMAP Diversity Plus: KF3CT Assay for Transforming growth factor beta 1 (TGFb1) Biomarker Activity (AID 2283072); details: primary human keratinocytes with fibroblasts; actives raise or lower the signal
Method in brief: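 Human keratinocyte plus foreskin fibroblast primary co-culture, dosed with chemical for 24 h. TGF-b1 quantified by ELISA. Activity fitted bidirectionally against DMSO negative control as baseline.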

Measured: outcome

Sequence of E-selectin (Homo sapiens) (P16581 whole entry, looked up): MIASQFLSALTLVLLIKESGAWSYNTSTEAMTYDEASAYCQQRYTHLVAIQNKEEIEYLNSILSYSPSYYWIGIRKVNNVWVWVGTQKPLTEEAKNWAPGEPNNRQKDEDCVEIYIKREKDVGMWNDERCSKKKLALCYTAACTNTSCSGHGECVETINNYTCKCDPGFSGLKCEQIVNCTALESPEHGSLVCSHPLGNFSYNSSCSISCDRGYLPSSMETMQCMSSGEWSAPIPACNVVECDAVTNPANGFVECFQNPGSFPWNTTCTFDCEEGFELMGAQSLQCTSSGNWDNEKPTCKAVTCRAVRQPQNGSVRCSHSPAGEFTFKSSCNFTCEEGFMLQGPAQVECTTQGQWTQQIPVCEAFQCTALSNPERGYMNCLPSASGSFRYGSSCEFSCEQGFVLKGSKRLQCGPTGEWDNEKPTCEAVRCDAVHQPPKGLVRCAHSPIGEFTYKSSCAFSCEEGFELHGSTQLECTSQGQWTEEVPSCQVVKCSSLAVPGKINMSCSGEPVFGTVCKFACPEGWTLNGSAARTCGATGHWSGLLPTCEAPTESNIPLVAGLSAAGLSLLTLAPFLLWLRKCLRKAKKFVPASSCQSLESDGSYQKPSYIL

CCOC(N)=O
not listed: [20]
inactive: all other assays above

Cc1ccc(S(=O)(=O)NC(=O)NN2CCCCCC2)cc1
inactive: all assays above

CC[C@H](C)C(=O)O[C@H]1C[C@H](O)C=C2C=C[C@H](C)[C@H](CC[C@@H](O)C[C@@H](O)CC(=O)O)[C@H]21
not listed: [20]
inactive: all other assays above

NC(=O)NN=Cc1ccc([N+](=O)[O-])o1
not listed: [20]
inactive: all other assays above

Cc1cccc(O)c1C
not listed: [20]
inactive: all other assays above

CC1(C)C(=O)N(Cl)C(=O)N1Cl
not listed: [20]
inactive: all other assays above

CCCCCCCC1CCC(=O)O1 (centres undefined)
not listed: [20]
inactive: all other assays above
